Data from PubChem BioAssay (Tox21).
Results filed as inconclusive are left out. Unmarked numbers belong to inactive results. The source made the active and inactive calls. Calls come from the whole dose curve; as a rule, active = well fitted cell-killing curve with a large enough effect in the repeat runs; inconclusive = weak or mixed curves, or effect the other way; inactive = flat fitted curve, though single readings scatter.

Experiment: cAMP Responsive Elements (CRE) small molecule antagonists, cell-based qHTS assay: qHTS cell viability counter screen (AID 2060913); note: nearly all actives have a fitted effect of over 40% in size
Conditions: CRE-bla HEK293T viability, CellTiter-Glo luminescence, 5 h; series mostly up to 92.4 µM; viability change, negative = cytotoxic: at the top concentration
Summary of the method: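 CRE-bla HEK293T cells were seeded in assay medium with 10% dialyzed FBS, incubated 18 hrs at 37 C, then exposed to compounds plus 0.25 uM final NKH477 for 3 hrs. Viability was read by CellTiter-Glo luminescence after 30 min, in the same wells.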
% is set by controls: 0 for no effect and ±100 for the full control effect.

Row | Structure (SMILES) | viability change, negative = cytotoxic | Potency
1 | N#Cc1ccc(C(=O)O)cc1 | 0.59% | –
2 | C=C(C)C1CC=C(C)C(OC(C)=O)C1 (stereo not given) | – | inactive
3 | CCC(C)COC(C)=O (stereo not given) | 1.29% | –
4 | CCOc1ccccc1C(N)=O | – | inactive
5 | O=c1cc[nH]cc1 | 6.67% | –
6 | O=C(OCC1CCC2OC2C1)C1CCC2OC2C1 (stereo not given) | – | inactive
7 | CC(C)=O | 5.33% | –
8 | CCC(C)(C)OC | -2.22% | –
9 | Nc1ccc(S(=O)(=O)Nc2cnc3ccccc3n2)cc1 | – | inactive
10 | OCc1ccccc1O | -0.701% [at 42.5 µM] | –
11 | N#CCCOCCOCCC#N | -1.35% | –
12 | CC(=O)c1ccc(Cl)c(Cl)c1Cl | 0.793% | –
13 | CC(C)Cc1ccc(C(C)C(=O)O)cc1 (stereo not given) | – | inactive
14 | CCOC(=O)CC(C)=O | 3.7% | –
15 | O=[N+]([O-])c1ccc(CCO)cc1 | 0.701% | –
16 | CCCCCCCCCCCSCC(=O)O | -0.0077% | –
17 | O=C(CS)OCCOC(=O)CS | -3.63% | –
18 | CCc1nccnc1C | -13.2% | –
19 | O=C1CCc2ccccc2O1 | – | inactive
20 | CCOc1ccc2c(c1)C(C)=CC(C)(C)N2 | – | inactive

Row | Structure (SMILES) | viability change, negative = cytotoxic | Potency
21 | CC/C=C/CCCCCCCCCCOC(C)=O | 6.11% | –
22 | C=C/C(C)=C/C/C=C(\C)CCC=C(C)C | -0.23% | –
23 | CCC(C(=O)NC(=O)NC(C)=O)c1ccccc1 (stereo not given) | 2.94% [at 42.5 µM] | –
24 | CC1(C)[C@H](C(=O)O)N2C(=O)C[C@H]2S1(=O)=O | -0.189% [at 42.5 µM] | –
25 | CC(C)C(=O)OCCc1ccccc1 | 6.7% | –
26 | Nc1nc2ccccc2[nH]1 | – | inactive
27 | CO[C@@H]1COCC[C@@H]1N[C@@H]1CC[C@@](C(=O)N2CCc3ncc(C(F)(F)F)cc3C2)(C(C)C)C1 | -2.65% | –
28 | CCCCCCCC(=O)O | – | inactive
29 | NC(=O)N1c2ccccc2CC(=O)c2ccccc21 | -3.03% [at 42.5 µM] | –
30 | CCC(=O)Nc1cccc(N)c1 | 4.77% | –
31 | CCCC(O)C(CC)CO (stereo not given) | – | inactive
32 | CC1=C(/C=C/C(C)=C\C=C\C(C)=C\C(=O)O)C(C)(C)CCC1 | 3.02% | –
33 | Sc1nc2ccccc2s1 | 2.92% | –
34 | CC(C)(COC(=O)c1ccccc1)COC(=O)c1ccccc1 | 7.43% | –
35 | Cc1cc(C(=C2C=CC(=Nc3ccc(S(=O)(=O)O)cc3S(=O)(=O)O)C=C2)c2ccc(Nc3ccc(S(=O)(=O)O)cc3)cc2)ccc1N | -2.08% [at 42.5 µM] | –
36 | C=CCCC | 6.02% | –
37 | CCOC(=O)[C@H](CCc1ccccc1)N[C@H]1CCc2ccccc2N(CC(=O)O)C1=O | 7.23% [at 42.5 µM] | –
38 | CC(C)CCO | -8.87% | –
39 | Nc1nccs1 | 1.67% | –
40 | O=C(O)CC(=O)O | 3.73% | –
